# From PubChem BioAssay
# Only some compounds are listed: those with a hit (about 13% of all), similar ones and a draw of the others.
# HCV inh – inhibitors of hepatitis C virus infection | Potency, µM (series often up to 41.8 µM), most hits filed as inhibitors | Huh7.5.1 HCVcc-Cre infection, luciferase reporter, 44 h | AID 651820 | 340,000 compounds, 3.4% hits; active = well fitted inhibition curve with a large enough effect; inconclusive = small, poorly fitted or top-dose-only effect, or another doubt; inactive = no such curve, though single readings can be large or run the other way
#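 Seed cells (1,000/well) for 4 h; treat with compound and infect with HCVcc-Cre, moi about 0.5. Incubate 44 h, then detect luciferase activity.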
# Cycloheximide cs – affects cycloheximide protein synthesis inhibition readout, counter-screen; cell reporter, cycloheximide protein synthesis inhibition counterscreen; max response, %; AID 2314; 300,000 compounds, 12% hits; in the data active = max response mostly above about 13%, no sharp cut-off; inactive = mostly below about 14%; note: read at 38.3 µM for the half of the compounds with a filed dose
# Shiga toxin inh – blocks Shiga toxin action in Vero cells; Vero cells, Shiga toxin protein synthesis inhibition reporter; 290,000 compounds, 9.2% hits; inhibition, % at 38.7 µM; in the data active = inhibition mostly above about 28%, no sharp cut-off; inactive = mostly below about 43%
# FMDV inh – blocks foot and mouth disease virus; FMDV antiviral cell-based qHTS; Potency, µM (doses to about 57.9 µM), actives largely listed as inhibitors; 410,000 compounds, 1.2% hits; AID 1159524; calls by dose curve; tested in HEK293T cells; note: read-out not given here; nearly all actives have a fitted effect of over 45% in size
# LASV entry inh – inhibitors of Lassa virus binding or cell entry | Lassa virus pseudotype entry inhibition, cell reporter | Potency, µM (top dose mostly 37.9 µM), usual class: inhibitors | 300,000 compounds, 1.2% hits; calls by dose curve; tested in HEK293 cells; note: nearly all actives have a fitted effect of over 50% in size
# MARV entry inh – inhibitors of Marburg virus binding or cell entry. Potency, µM (titrated, usually from 37.8 µM), usual class: inhibitors. 300,000 compounds, 1.8% hits. Marburg virus pseudotyped entry inhibition, cell reporter; calls by dose curve; tested in HEK293 cells
# Hits are given with their value; . = inactive; ? = inconclusive; / = no result shown; + = active, no number.
SMILES,HCV inh,Cycloheximide cs,Shiga toxin inh,FMDV inh,LASV entry inh,MARV entry inh
COc1cccc(/C=C/c2ccc3cccc(O)c3n2)c1OC,10µM,57.8,127.5,.,/,/
O=C(Nc1cccc(S(=O)(=O)N2CCCC2)c1)c1ccc2ccccc2n1,?,.,.,.,?,?
O=C(CCC1CCCCC1)Nc1ccccc1-c1ccccc1,.,.,.,.,.,.
CCn1cc([N+](=O)[O-])c(C(=O)N2N=C(c3ccc4ccccc4c3)CC2c2ccccc2O)n1 (stereo not given),10µM,34,27,.,.,?
CN(C)c1ccc(NC(=O)c2cccc(C(=O)Nc3ccc(N(C)C)cc3)n2)cc1,?,49,+,?,?,?
CCc1nc2ccc(Cc3ccc4nc(CC)[nH]c4c3)cc2[nH]1,.,.,.,.,/,/
Cc1cccc(CSCc2ccc(C(=O)O)o2)c1,.,15.7,.,.,/,/
CCOC(=O)c1ccc(NC(=S)NC2CCCC2)cc1,.,22,+,.,.,.
O=C(O)C1CC=CCC1C(=O)Nc1ccc(F)c(F)c1 (stereo not given),.,.,.,.,.,.
CCOC(=O)c1c(NC(=O)CSc2nc3c(c(=O)n(C)c(=O)n3C)n2C(C)C)sc(C)c1C,.,.,.,/,.,.
O=C(O)c1ccc(CNC(=O)c2ccc(S(=O)(=O)N3CCCC3)cc2)cc1,/,/,/,.,/,/
CC(=O)NC1CCC(=O)C=C1c1ccccc1 (stereo not given),.,/,/,.,.,.
Cn1c(=O)c2c(ncn2Cc2nnc(N)s2)n(C)c1=O,.,.,.,.,.,?
O=C(Nc1cccnc1)Nc1ccc(Cl)cc1Cl,.,.,.,.,/,/
CCCCCSc1nc(N2CCOCC2)c2c(c1C#N)CC(C)(C)OC2,.,.,.,.,?,.
O=C(CSc1nnc(CNC(=O)C23CC4CC(CC(C4)C2)C3)n1-c1ccccc1)Nc1ccc(F)cc1,?,.,.,?,.,?
CC1=C(C(=O)OCCNC(=O)c2ccccc2O)C(c2ccccc2[N+](=O)[O-])C(C(=O)OCC2CCCO2)=C(C)N1 (stereo not given),?,.,.,28µM,10µM,?
CC(=O)c1cccc(NC(=O)N2CCc3ccccc3C2)c1,.,25,100,.,.,?
Cc1ccc(CNc2ccc(CNc3ncn[nH]3)cc2)cc1,?,15,.,.,.,?
CCN1CCN(CCC(=O)Nc2ccccc2)CC1,.,.,.,.,?,?
COc1ccc(C(=O)Nc2ccc(C(=O)N3CCCCC3)cc2)cc1OC,.,.,.,.,/,?
Cc1cccc(NC(=O)c2onc3c2CCCC3)n1,.,33,.,?,?,1.3µM
O=C(OCn1ncc(Cl)c(Cl)c1=O)c1ccc(F)cc1,/,.,.,/,/,.
O=C(C1CCCN(c2ncnc3c2nc2n3CCCCC2)C1)N1CCN(c2ccc(F)cc2)CC1 (stereo not given),11.2µM,.,.,?,?,?
COc1ccc(OC)c(C=Nc2ccccc2-c2nc3ccccc3[nH]2)c1,?,27,45,.,.,.
SMILES,HCV inh,Cycloheximide cs,Shiga toxin inh,FMDV inh,LASV entry inh,MARV entry inh
CCOC(=O)C1(Cc2cccc(F)c2)CCN(Cc2cn(CC)nc2C)CC1,?,.,.,.,.,?
O=c1c2ccccc2nc2ccccn12,.,41.5,70.1,.,.,?
COc1ccc(C(O)c2ncc(-c3cccc(OCc4ccccc4)c3)[nH]2)cc1F (stereo not given),/,/,/,.,/,/
Cc1ccc(CNC(=O)c2ccc(CSCc3cccc(C)c3)o2)cc1,/,/,/,.,.,/
COc1ccccc1C(=O)NC(=S)/C=C1/N(C)c2ccccc2C1(C)C,?,14.0,.,?,?,14.1µM
CCOc1ccccc1NC(=O)c1ccccc1-c1nc(-c2ccccc2)no1,?,27,.,.,.,?
COc1ccc(Br)cc1CN(C)C(=O)c1ccc2c(c1)NC(=O)C(C)S2 (stereo not given),.,.,.,.,.,.
N#Cc1ccsc1NC(=O)CCc1ccccc1,?,32,68,.,/,?
CC(=O)COc1ccc2c(C)c(-c3ccccc3)c(=O)oc2c1,.,45.1,58.2,.,.,.
CC(=O)Nc1ccc(NC(=O)C(C)Sc2n[nH]c(-c3cccs3)n2)cc1 (stereo not given),.,/,/,.,/,/
O=C1CC(N2CCN(Cc3ccccc3)CC2)C(=O)N1 (stereo not given),.,.,.,.,/,/
NC(=O)c1cc(S(=O)(=O)NCc2ccc(F)cc2)cs1,.,.,.,.,/,/
C/C(CC(=O)Nc1cccc(C(F)(F)F)c1)=N\NC(=O)c1ccncc1,.,.,.,.,/,.
Cc1cccc(Cc2c(C)nc3nc(SCC(=O)NCc4ccccc4)nn3c2C)c1,/,/,/,.,.,.
O=C(CCOc1ccccc1)Nc1ccc([N+](=O)[O-])cc1,.,.,37,.,.,.
O=C(Nc1ccccc1C(F)(F)F)n1ncc2cc(Cl)ccc21,/,/,/,.,.,.
O=c1c2ccccc2nc(/C=C/c2ccc([N+](=O)[O-])o2)n1CCCO,2.2µM,18,.,?,4.5µM,2µM
O=C(COc1ccccc1)Nc1ncccn1,.,.,.,/,.,.
CSc1ccccc1OCc1cc(C(=O)N(C)Cc2cnccn2)no1,.,52,110,.,.,?
COC(=O)c1ccccc1S(=O)(=O)N1CCC(C(=O)NCCC2=CCCCC2)CC1,.,/,/,.,/,/
CCNC(=S)Nc1ccc(-c2nc3ccccc3[nH]2)cc1,.,40,103,.,?,?
Cc1onc(-c2ccccc2)c1C(=O)NCC1COc2ccccc2O1 (stereo not given),.,.,.,.,.,.
COc1ccc(OCC(=O)Nc2ccc3c(c2)n(C)c(=O)n3C)cc1,.,.,/,.,/,/
COc1ccc2[nH]c3c(c2c1)CCN1C(=O)C(CC(=O)NCCCn2ccnc2)C[C@H](C(=O)N2CCOCC2)[C@@]31C (stereo not given in full),.,/,/,.,/,/
Cc1cc(C)c(C2=CC(=O)C[C@H](c3ccc4c(c3)OCO4)C2)c(C)c1,.,/,/,.,/,.
SMILES,HCV inh,Cycloheximide cs,Shiga toxin inh,FMDV inh,LASV entry inh,MARV entry inh
CC(C)C(=O)NC(=S)Nc1ccc(S(=O)(=O)N(C)Cc2ccccc2)cc1,?,.,.,.,?,?
O=C(COc1ccccc1Cl)NCc1ccccc1,.,31,54,.,.,.
COc1ccc(C)cc1-n1nnnc1SCc1cc(=O)n2cc(C)ccc2n1,?,.,.,16µM,?,.
Cc1cc(C)c(CN2CCN(C(=O)Cn3cnc4c(NCc5ccccc5)ncnc43)CC2)c(C)c1,?,/,/,8.9µM,/,/
O=S(=O)(c1ccc(-c2cc(C(F)(F)F)on2)s1)N1CCCC1,.,.,.,.,.,?
COc1ccccc1C(=O)Nc1onc2c1CCCC2,/,/,/,.,?,?
Cc1cccc2nc(-c3ccccn3)c(Nc3ccccc3)n12,/,/,/,?,11µM,?
COc1ccc(-c2nnc(COc3ccc4ccccc4c3)o2)cc1OC,?,.,.,.,20.6µM,?
C#CCn1c(/C=C/c2ccc(Cl)cc2)nc2ccccc21,/,/,/,.,?,?
Cc1cc(C(=O)N2CCC(CO)(Cc3cccc(C(F)(F)F)c3)CC2)n[nH]1,.,.,.,.,/,/
O=C(CN1CCN(CC(=O)Nc2ccccc2Cl)CC1)Nc1ccc2c(c1)OCCO2,.,.,.,.,.,?
